Measurements from the supplement of paper PMC9897528.
Unmarked numbers belong to inactive results.
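Note: conidia screened in RPMI 1640 medium under 5% CO2, growth read by spectrophotometer, medium with 0.5% DMSO serving as the untreated reference.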

Each compound was assayed on Scedosporium aurantiacum CBS 136046 (assay: growth inhibition relative to DMSO control (OD600); higher = more antifungal activity, active = 80 or more; extreme values may be limits of the assay). Conditions: 5 µM; 72 h; 37 °C.
CC(C)=CCC/C(C)=C/CNCCNC1C2CC3CC(C2)CC1C3 (stereo unspecified) gave a growth inhibition of 61.4%.
With O=S(=O)(Nc1ccc(O)cc1)c1cccc2cccnc12 the growth inhibition was 13.2%.
In the case of Cc1[nH]c2ccccc2c1CC(=O)N[C@@H](Cc1ccccc1)C(=O)N(C)c1ccccc1, the growth inhibition is reported as 10.7%.
Work on COc1cc(Cc2cc(N)nc(N)n2)cc(OC)c1OC yielded a growth inhibition of 11.7%.
With Cc1ccc(Oc2ccccc2-c2csc(N=C3NCCCN3)n2)c(C)c1 the growth inhibition was 68%.
Oc1cc(-c2cccc3ccccc23)[nH]n1 showed a growth inhibition of 7.34%.
In the case of O=C(NNC(=S)Nc1ccc(Cl)cc1)c1ccncc1, the growth inhibition is reported as 10.8%.
Cc1cc(C2CCCCC2)n(O)c(=O)c1 showed a growth inhibition of 18.5%.
With O=[N+]([O-])c1ccc2c(CCc3c[nH]c4ccccc34)c[nH]c2c1 the growth inhibition was 48.7%.
Compound CCc1ccc(C2CC(C(F)(F)F)n3ncc(C(=O)NCc4ccc(OC)cc4)c3N2)cc1 (stereo unspecified) has a growth inhibition of 34.5%.
With CCc1nc(N)nc(N)c1C#CC(C)c1cc(OC)cc(-c2ccncc2)c1 (stereo unspecified) the growth inhibition was 48.8%.
Clc1cc(Cl)c2c(c1)CCc1ccccc1C2n1ccnc1 (stereo unspecified) was tested, and the growth inhibition was 80.2% (active).
In the case of CCCCCOc1ccc(/C=C2\Oc3c(ccc(O)c3O)C2=O)c(O)c1, the growth inhibition is reported as 1.85%.
O=C(CC1Sc2ncnn2C1=O)Nc1ccc(Br)cc1 (stereo unspecified) was tested, and the growth inhibition was 33.4%.
Compound CCC(C)n1ncn(-c2ccc(N3CCN(c4ccc(OCC5COC(Cn6cncn6)(c6ccc(Cl)cc6Cl)O5)cc4)CC3)cc2)c1=O (stereo unspecified) has a growth inhibition of 57.2%.
Compound CCCCc1ccc(S(=O)(=O)Nc2cc(C)on2)cc1 has a growth inhibition of 2.13%.
NC1C2CC3CC(C2)CC1C3 (stereo unspecified) was tested, and the growth inhibition was 23.6%.
In the case of CN(C)c1[nH]c(=O)ncc1F, the growth inhibition is reported as 24.8%.
Work on Nc1nc(-c2ccccc2)nc2c1ncn2[C@@H]1O[C@H](COS(=O)(=O)NC(=O)c2ccccc2O)[C@@H](O)[C@H]1O yielded a growth inhibition of 30%.
Work on CCCCc1ccc(-c2nc(C)c(C(=O)OC)s2)cc1 yielded a growth inhibition of 12.4%.
Compound COC(=O)Nc1nc2cc([S+]([O-])c3ccccc3)ccc2[nH]1 (stereo unspecified) has a growth inhibition of 0.624%.
